STAT3 SMM – binds human STAT3 on microarray | P40763 | Small molecule microarray, His-STAT3 binding, anti-His fluorescence | calls only | 17,000 tested, 0.2% active;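 active = compounds whose four printed spots each show fluorescence over background unusually high for their array block, chance value under 7%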
NFkB binder – NF-kappa-B p105 (human) binding. P19838. Small molecule microarray, anti-His fluorescence binding. calls only. 17,000 tested, 1.3% active. AID 624139;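 active = spot fluorescence over background significantly raised, with a chance value under 7% in all four replicate spots of the compound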;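 also: probe protein is his-tagged human p50 processed subunit at 1 µg/ml; raw spot fluorescence signals with no normalization applied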
p53 mut binder – mutant p53 (human) binding | 17,000 tested, 0.4% active | calls only | small molecule microarray binding, anti-GST fluorescence;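 active = compounds whose four printed spots each glow above background more than chance allows, each with a p-value under 7%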
c-Myc SMM – c-Myc (human) binding; 17,000 tested, 1.5% active; small molecule microarray, His-c-Myc binding, anti-His fluorescence; calls only;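 active = spot fluorescence over background with P-value below 7% in all four replicate spots, showing protein binding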;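 also: score is binary with 100 for all four spots passing and 0 otherwise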
mut p53 react – mutant p53 pathway reactivation; SW480 PUMA-promoter luciferase; activation, % at 9.98 µM; 28,000 tested, 1.5% active; in the data active = activation above about 52%
Numbers without * were called inactive; i = inactive; nt = no result shown; + = active, no number. Most compounds without a hit are left out; they make up all but 2.6% or so of the library.

SMILES	STAT3 SMM	NFkB binder	p53 mut binder	c-Myc SMM	mut p53 react
O=C(O)C1C2CCC(O2)C1C(=O)NCCc1ccccc1 (centres undefined)	i	i	i	+	11
Oc1cc2c(cc1O)C1c3ccccc3CNC1CC2 (centres undefined)	i	i	i	i	-3
CC(C)[C@H]1C(=O)N2CCC[C@H]2[C@]2(O)O[C@](NC(=O)[C@@H]3C=C4c5cccc6[nH]cc(c56)C[C@H]4N(C)C3)(C(C)C)C(=O)N12	i	i	i	i	7
CC[C@H]1CN2CCc3cc(OC)c(OC)cc3[C@@H]2C[C@@H]1C[C@H]1NCCc2cc(O)c(OC)cc21	nt	nt	nt	nt	-81
Oc1ccc2c3c1OC1c4[nH]c5c(c4CC4(O)C(C2)N(CC2CC2)CCC314)CC1(O)C2Cc3ccc(O)c4c3C1(CCN2CC1CC1)C5O4 (centres undefined)	i	i	i	i	-1
COC1=CC(=O)O[C@@H](/C=C/c2ccccc2)C1	i	i	i	i	78*
NCC(=O)Nc1ccc(Br)cc1C(=O)c1ccccc1	i	i	i	i	113*
CCOC(=O)c1cc2c(cn1)[nH]c1ccccc12	i	i	i	i	65*

Screening results deposited in PubChem by Broad Institute.
